Screening results (PubChem BioAssay)
Most compounds without a hit are left out; they make up all but 11% or so of the library.
Luciferase inh – blocks purified firefly luciferase enzyme activity. P08659. purified P. pyralis luciferase, luminescence, biochemical. Potency, µM (series often up to 115 µM), actives largely listed as inhibitors. 76,000 compounds, 2.5% hits. AID 1347043; note: nearly all actives have a fitted effect of over 65% in size
Target sequence (P08659 whole entry, looked up): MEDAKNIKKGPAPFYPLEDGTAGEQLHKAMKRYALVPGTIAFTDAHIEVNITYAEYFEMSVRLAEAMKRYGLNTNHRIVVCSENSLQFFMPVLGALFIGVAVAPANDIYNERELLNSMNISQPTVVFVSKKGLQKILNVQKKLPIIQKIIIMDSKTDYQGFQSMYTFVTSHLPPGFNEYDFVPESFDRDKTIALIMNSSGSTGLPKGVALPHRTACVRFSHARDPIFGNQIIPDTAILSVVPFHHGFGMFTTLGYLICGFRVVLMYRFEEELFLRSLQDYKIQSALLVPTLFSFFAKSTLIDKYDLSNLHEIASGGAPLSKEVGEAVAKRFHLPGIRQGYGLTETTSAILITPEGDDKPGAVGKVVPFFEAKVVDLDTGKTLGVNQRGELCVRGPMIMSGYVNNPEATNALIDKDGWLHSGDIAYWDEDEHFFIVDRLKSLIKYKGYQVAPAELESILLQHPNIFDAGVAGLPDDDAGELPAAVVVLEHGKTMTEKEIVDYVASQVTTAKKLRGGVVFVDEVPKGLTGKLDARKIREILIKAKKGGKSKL
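Luminescence read by CCD imaging after purified firefly luciferase (10nM final) was added to substrate buffer holding 10uM D-luciferin and 10uM ATP, pH 7.5, pre-dosed with compound.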
HEK cytotox – HEK 293 cell cytotoxicity | HEK 293 viability, ATP luminescence (CellTiter-Glo), 48-72 h | Potency, µM (series often up to 115 µM), usual class: inhibitors | 94,000 compounds, 6.6% hits; note: nearly all actives have a fitted effect of over 60% in size
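HEK 293 cells seeded at 250 cells/well were exposed to compound for 48 or 72 hr at 37 degree Celsius. Viability taken as ATP content by CellTiter-Glo luminescence.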
3T3 cytotox – cytotoxic compounds in NIH 3T3 cells; 94,000 compounds, 4.3% hits; NIH 3T3 viability, CellTiter-Glo ATP luminescence, 48-72 h; Potency, µM (titrated, usually from 96.7 µM), actives largely listed as inhibitors; AID 1345082; note: nearly all actives have a fitted effect of over 55% in size
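Luminescent ATP readout (CellTiter-Glo, 10 min RT) after 48 or 72 hr compound exposure of NIH 3T3 cells seeded at 400 cells/well in 1536-well format; quantitative HTS.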
hNpr1 antagonist – blocks ANP-stimulated signaling of human Npr1 receptor | 76,000 compounds, 1.6% hits | AID 1347048 | Potency, µM (doses to about 46.3 µM), hits mostly inhibitors | P16066 | HEK293 hNpr1 GloSensor cGMP, ANP-stimulated luminescence; calls by dose curve; note: nearly all actives have a fitted effect of over 60% in size
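Compound pre-incubated 30 min at room temperature on GloSensor-loaded HEK293 cells stably carrying hNpr1 and the pGS-40F cGMP biosensor. Stimulation uses hNppA at 0.1 nM final; luminescence is taken at baseline and 20 min post-agonist.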
A number is an active result; i = inactive; ? = inconclusive; nt = no result shown; ! = not active in a repeat. Unless noted, calls come from the whole dose curve; as a rule, active = well fitted curve in the direction sought with a large enough effect; inconclusive = small, poorly fitted or top-dose-only effect, or another doubt; inactive = no such curve, though single readings can be large; an effect the other way counts as inactive or inconclusive.

SMILES	Luciferase inh	HEK cytotox	3T3 cytotox	hNpr1 antagonist
COc1ccc(F)cc1-c1ccc(CN2CCC(N[S+](=O)([O-])c3ccc(NC(C)=O)cc3)C2)cc1 (centres undefined)	nt	14.1µM	?	nt
CC(=O)N1CCNc2cc(NCc3ccc(F)cc3)ncc2C1	?	i	i	i
CCC(CC)Nc1ncnc2c1CN(C1CCCNCC1)C(=O)CN2C (centres undefined)	nt	i	i	nt
O=C(C1CN(C2CCCC2)C(=O)N1)N1CCC(c2ccccc2)CC1 (centres undefined)	nt	i	i	nt
CCOc1cccc(-c2noc(-c3ncn4c3COC(c3ccc(OC)cc3)C4)n2)c1 (centres undefined)	i	22µM	22µM	i
c1ccc(Cn2cc(CN3CCCOCC3)c(-c3cc4ccccc4o3)n2)cc1	35µM	?	?	i
CC(=O)N(C1CC1)C1CCOC2(CCN(C(=O)c3ccsc3)CC2)C1 (centres undefined)	nt	i	i	nt
CC(C)CC(=O)N1C(C(=O)NCC2CCCO2)COC12CCCC(C)C2 (centres undefined)	i	i	i	i
O=C(NCc1ccc(C(F)(F)F)cc1)C1CCN(C(=O)c2ccc(-c3cccs3)cc2)CC1	nt	32µM	7.1µM	nt
Cn1nccc1CN1CCC2(C1)C(=O)N(CCc1ccccc1)c1ccccc12 (centres undefined)	i	35.5µM!	?	i
CC(C)C(=O)N1CCC2(CC1)OCC(C(=O)NCc1ccc3c(c1)OCO3)N2C(=O)c1ccccc1 (centres undefined)	i	i	i	i
O=[S+]([O-])(c1cccs1)N1CCN(c2ccc3nnc(-c4ccccc4)n3n2)CC1	nt	i	i	nt
COc1ccc(CN2CCNc3cnc(Nc4ccccc4)cc3C2)cn1	i	?	?	i
O=C(COc1ccccc1)N1CCOCC12CCN(Cc1ccccc1)CC2	i	44.7µM	?	i
O=C(NCCc1ccccn1)C1c2ccccc2C(=O)N(C2CCCCC2)C12CCCCC2 (centres undefined)	i	44.7µM	?	i
Cc1ccccc1COC1CN(C(=O)C2CCN(C(=O)C3CC3)CC2)C1	i	i	i	i
CN(C)CCNC(=O)C[C@@H]1c2nc(NC(=O)c3ccco3)sc2C[C@@H]2[C@](C)(CO)[C@H](O)CC[C@]21C	i	i	?	i
O=C1NC2(CCN(Cc3ccsc3)CC2)COc2ccccc21	i	63µM	?	i
Cn1nc(C2CCN(C(=O)c3ccccc3)CC2)c2c1CCOC2	i	i	i	i
COc1ccc(-n2nc(C)c([C@@H]3C=C[C@@H](NCc4cccc(Cl)c4)C3)c2C)cc1	39.8µM	28.2µM	25.1µM	?
O=C(c1cccc2[nH]ccc12)N1CC(Oc2ccc(-c3nc(-c4ccccc4)no3)cc2)C1	16µM	?	?	i
Cc1ccc(-c2cnc3n[nH]c(-c4ccccc4)c3n2)cc1	i	32µM	?	i
O=C(NCCc1ccc(F)cc1)C1CCN(c2nccc(Nc3ccccc3F)n2)CC1	nt	28µM	?	nt
CC1=C[C@@H](CNC(C)C)[C@H](C(C)C)C[C@H]1Cc1nnc(-c2ccc([N+](=O)[O-])cc2)o1	i	79µM	89µM	i
COc1ccc(CN2C[C@H]3CN(Cc4cccnc4)CCN3C2=O)cc1	i	i	i	i
SMILES	Luciferase inh	HEK cytotox	3T3 cytotox	hNpr1 antagonist
COc1ccc(CC(=O)N2CCN(C(=O)c3cccc(-c4ccccn4)c3)CC2)cc1	nt	?	i	nt
O=C(CCC[C@H]1NC[C@@H]2CC1CN(Cc1ccccc1)C2)NCc1ccc(F)cc1	i	?	?	i
O=C(NC1CCN(c2cc(-c3ccc(Cl)cc3)[nH]n2)C1)c1ccc(Br)cc1 (centres undefined)	i	?	?	i
CCOc1ccccc1CN1CCC2(CCN(C(=O)c3ccccc3)CC2)Oc2ccccc21	i	i	i	i
COc1cc2c(cc1OC)CN(C1CCCN(Cc3c(O)cccc3OC)C1)CC2 (centres undefined)	i	i	i	i
CCC(CC)C(=O)N1CCC2(CC1)C(=O)N(CC)c1ccccc12	i	?	i	i
CCc1nc2c(c(-c3ccc(O)cc3)n1)CN(C(=O)c1ccccc1)CC2	nt	i	i	nt
COc1ccc(-n2nc(C)c([C@@H]3C=C[C@@H](NC(=S)NCC(C)C)C3)c2C)cc1	15.8µM	28.2µM	?	28.2µM
CC(C)N1CCN(C(=O)C2(CCO)CC23CCOCC3)CC1 (centres undefined)	nt	i	i	nt
